Article PMC5540273 (PLoS ONE, 2017)

Tests used:
Conditions in all cases: concentration: 1 μM, replicates: in singlicate; n = 1
[1] = tested on: T1, IKK-alpha
T1 construct: gene CHUK

[2] = tested on: T2, IKK-beta
T2 construct: gene IKBKB

[3] = tested on: T3, IKK-epsilon
T3 construct: gene IKBKE

[4] = tested on: INSRR
[5] = tested on: INSR
[6] = tested on: IRAK1
[7] = tested on: IRAK3
[8] = tested on: IRAK4
[9] = tested on: ITK
[10] = tested on: JAK1(JH1domain-catalytic)
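Note: KINOMEscan kinase panel screen.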

CN(C)c1ncnc2nc[nH]c12 [SKF-31736]
%Inh [1]: 23% | %Inh [2]: 15% | %Inh [3]: 0% | %Inh [4]: 9% | %Inh [5]: 0% | %Inh [6]: 43% | %Inh [7]: 0% | %Inh [8]: 4% | %Inh [9]: 0% | %Inh [10]: 0%

Cc1cccc(Nc2nc(N[C@H]3CCCC[C@H]3N)ncc2C(N)=O)c1.Cl [GSK986310]
%Inh [1]: 0% | %Inh [2]: 11% | %Inh [3]: 34% | %Inh [4]: 8% | %Inh [5]: 26% | %Inh [6]: 88% | %Inh [7]: 17% | %Inh [8]: 86% | %Inh [9]: 29% | %Inh [10]: 77%

COc1cccc(C2=C(Nc3cccc(O)c3)C(=O)NC2=O)c1 [SB-390771]
%Inh [1]: 2% | %Inh [2]: 18% | %Inh [3]: 40% | %Inh [4]: 0% | %Inh [5]: 3% | %Inh [6]: 29% | %Inh [7]: 9% | %Inh [8]: 38% | %Inh [9]: 10% | %Inh [10]: 9%

CC(=O)Nc1cn2nc(Oc3cccc(NC(=O)c4cccc(C(F)(F)F)c4)c3)ccc2n1
%Inh [1]: 0% | %Inh [2]: 0% | %Inh [3]: 0% | %Inh [4]: 0% | %Inh [5]: 0% | %Inh [6]: 0% | %Inh [7]: 44% | %Inh [8]: 0% | %Inh [9]: 0% | %Inh [10]: 32%

CCn1cnc2c(NCc3ccccc3)ncnc21 [SKF-96418]
%Inh [1]: 26% | %Inh [2]: 19% | %Inh [3]: 0% | %Inh [4]: 0% | %Inh [5]: 2% | %Inh [6]: 25% | %Inh [7]: 0% | %Inh [8]: 0% | %Inh [9]: 0% | %Inh [10]: 6%

CS(=O)(=O)c1cccc(CNc2nc(Nc3ccc4c(c3)CCC(=O)N4)ncc2C(F)(F)F)c1
%Inh [1]: 0% | %Inh [2]: 0% | %Inh [3]: 48% | %Inh [4]: 20% | %Inh [5]: 16% | %Inh [6]: 0% | %Inh [7]: 22% | %Inh [8]: 0% | %Inh [9]: 0% | %Inh [10]: 50%

Nc1ncnc2scc(-c3ccc(NC(=O)Cc4cc(F)ccc4F)cc3)c12.O=C(O)C(F)(F)F [SB-731254-M]
%Inh [1]: 4% | %Inh [2]: 0% | %Inh [3]: 45% | %Inh [4]: 65% | %Inh [5]: 15% | %Inh [6]: 0% | %Inh [7]: 16% | %Inh [8]: 0% | %Inh [9]: 0% | %Inh [10]: 0%

Fc1cc(Cl)ccc1Nc1ccnc2cc(-c3ccc(CN4CCSCC4)o3)ccc12 [GW560106]
%Inh [1]: 31% | %Inh [2]: 9% | %Inh [3]: 0% | %Inh [4]: 0% | %Inh [5]: 0% | %Inh [6]: 18% | %Inh [7]: 7% | %Inh [8]: 0% | %Inh [9]: 8% | %Inh [10]: 11%

CCn1c(-c2nonc2N)nc2c(-c3ccccc3)ncc(OCCCN)c21.O=C(O)C(F)(F)F.O=C(O)C(F)(F)F [GSK260205]
%Inh [1]: 32% | %Inh [2]: 16% | %Inh [3]: 3% | %Inh [4]: 0% | %Inh [5]: 0% | %Inh [6]: 29% | %Inh [7]: 0% | %Inh [8]: 21% | %Inh [9]: 14% | %Inh [10]: 11%

Cc1ccc(NC(=O)c2cccc(N3CCCCC3)c2)cc1-c1ccc(C(=O)NCC2CC2)cc1 [GSK1917008]
%Inh [1]: 54% | %Inh [2]: 29% | %Inh [3]: 15% | %Inh [4]: 4% | %Inh [5]: 12% | %Inh [6]: 17% | %Inh [7]: 11% | %Inh [8]: 20% | %Inh [9]: 26% | %Inh [10]: 0%

O=C(Nc1c(F)cccc1F)c1cc(C(=O)c2ccccc2F)c[nH]1 [GSK1326180]
%Inh [1]: 0% | %Inh [2]: 0% | %Inh [3]: 0% | %Inh [4]: 5% | %Inh [5]: 17% | %Inh [6]: 0% | %Inh [7]: 7% | %Inh [8]: 0% | %Inh [9]: 0% | %Inh [10]: 3%

Cc1ccc(NC(=O)c2ccnc(N3CCCCC3)c2)cc1-c1ccc(C(=O)NCC2CC2)cc1 [GW775610]
%Inh [1]: 0% | %Inh [2]: 0% | %Inh [3]: 0% | %Inh [4]: 0% | %Inh [5]: 0% | %Inh [6]: 0% | %Inh [7]: 0% | %Inh [8]: 0% | %Inh [9]: 51% | %Inh [10]: 52%

Cn1cc(-c2cnc(N)c3c(-c4ccc5c(c4)CCN5C(=O)Cc4ccccc4)csc23)cn1 [GSK2593074]
%Inh [1]: 0% | %Inh [2]: 0% | %Inh [3]: 59% | %Inh [4]: 13% | %Inh [5]: 12% | %Inh [6]: 0% | %Inh [7]: 5% | %Inh [8]: 0% | %Inh [9]: 23% | %Inh [10]: 0%

Nc1ncc(-c2cn[nH]c2)c2scc(-c3ccc4c(c3)CCN4C(=O)Cc3ccccc3)c12 [GSK2593067]
%Inh [1]: 0% | %Inh [2]: 31% | %Inh [3]: 50% | %Inh [4]: 24% | %Inh [5]: 13% | %Inh [6]: 0% | %Inh [7]: 25% | %Inh [8]: 0% | %Inh [9]: 25% | %Inh [10]: 2%

CN(c1ccc(NC(=O)N2CCN(CCCN3CCOCC3)CC2)cc1)c1ccnc(Nc2ccc(CS(C)(=O)=O)cc2)n1.Cl [GW830899]
%Inh [1]: 0% | %Inh [2]: 0% | %Inh [3]: 0% | %Inh [4]: 0% | %Inh [5]: 0% | %Inh [6]: 0% | %Inh [7]: 50% | %Inh [8]: 0% | %Inh [9]: 0% | %Inh [10]: 0%

COc1cccc(-c2nc(-c3ccccc3)[nH]c2-c2ccncc2)c1 [SB-610250]
%Inh [1]: 33% | %Inh [2]: 35% | %Inh [3]: 0% | %Inh [4]: 0% | %Inh [5]: 5% | %Inh [6]: 48% | %Inh [7]: 0% | %Inh [8]: 46% | %Inh [9]: 15% | %Inh [10]: 23%

CN(c1ccc(F)c(NC(=O)c2cccc(OC(C)(C)C#N)c2Cl)c1)c1ccc2nc(NC(=O)C3CC3)sc2n1
%Inh [1]: 0% | %Inh [2]: 0% | %Inh [3]: 29% | %Inh [4]: 0% | %Inh [5]: 0% | %Inh [6]: 0% | %Inh [7]: 8% | %Inh [8]: 0% | %Inh [9]: 0% | %Inh [10]: 10%

N#CC1(c2cccc(C(=O)Nc3cccc(Oc4ccc5nc(NC(=O)C6CC6)sc5n4)c3)c2)CC1
%Inh [1]: 0% | %Inh [2]: 0% | %Inh [3]: 0% | %Inh [4]: 0% | %Inh [5]: 0% | %Inh [6]: 0% | %Inh [7]: 0% | %Inh [8]: 0% | %Inh [9]: 0% | %Inh [10]: 8%

CSc1ccc(NC2=C(c3ccc(Cl)cc3)C(=O)NC2=O)cc1 [SB-317658]
%Inh [1]: 0% | %Inh [2]: 0% | %Inh [3]: 10% | %Inh [4]: 30% | %Inh [5]: 4% | %Inh [6]: 0% | %Inh [7]: 0% | %Inh [8]: 0% | %Inh [9]: 0% | %Inh [10]: 0%

Cl.Cl.NCC(NC(=O)c1cc(-c2cccnc2)c(-c2ccnc3[nH]ccc23)s1)c1ccccc1 (stereo not drawn) [GSK1323434]
%Inh [1]: 14% | %Inh [2]: 54% | %Inh [3]: 21% | %Inh [4]: 0% | %Inh [5]: 0% | %Inh [6]: 76% | %Inh [7]: 1% | %Inh [8]: 8% | %Inh [9]: 10% | %Inh [10]: 15%

COc1ccc(NC(=O)c2ccoc2)cc1-c1ccc(C(=O)NCC2CC2)cc1 [GW810437]
%Inh [1]: 0% | %Inh [2]: 0% | %Inh [3]: 0% | %Inh [4]: 0% | %Inh [5]: 10% | %Inh [6]: 6% | %Inh [7]: 0% | %Inh [8]: 0% | %Inh [9]: 4% | %Inh [10]: 0%

O=C(Nc1n[nH]c2nc(-c3ccccc3O)ccc12)C1CC1 [SB-711880]
%Inh [1]: 0% | %Inh [2]: 0% | %Inh [3]: 10% | %Inh [4]: 0% | %Inh [5]: 0% | %Inh [6]: 0% | %Inh [7]: 2% | %Inh [8]: 0% | %Inh [9]: 46% | %Inh [10]: 36%

Cc1ccc(O)cc1Nc1ccnc2ccc(C(C)(C)C)cc12 [GW856805]
%Inh [1]: 52% | %Inh [2]: 45% | %Inh [3]: 6% | %Inh [4]: 18% | %Inh [5]: 16% | %Inh [6]: 13% | %Inh [7]: 0% | %Inh [8]: 0% | %Inh [9]: 0% | %Inh [10]: 2%

O=C(O)C(F)(F)F.O=c1[nH]ccc2nc(N[C@@H]3CCNC3)nc(Nc3cc(Cl)cc(Cl)c3)c12 [GSK2188764]
%Inh [1]: 72% | %Inh [2]: 44% | %Inh [3]: 29% | %Inh [4]: 5% | %Inh [5]: 36% | %Inh [6]: 90.1% | %Inh [7]: 1% | %Inh [8]: 17% | %Inh [9]: 17% | %Inh [10]: 93.5%

CCNc1nccc(-c2c(-c3ccc(F)cc3)ncn2C2CCN(C)CC2)n1
%Inh [1]: 0% | %Inh [2]: 0% | %Inh [3]: 0% | %Inh [4]: 100% | %Inh [5]: 0% | %Inh [6]: 0% | %Inh [7]: 21% | %Inh [8]: 0% | %Inh [9]: 0% | %Inh [10]: 0%

Cl.N#CCc1ccc(Nc2nccc(Nc3ccc(Oc4ccccc4)cc3)n2)cc1 [GW639905]
%Inh [1]: 39% | %Inh [2]: 45% | %Inh [3]: 14% | %Inh [4]: 4% | %Inh [5]: 0% | %Inh [6]: 42% | %Inh [7]: 62% | %Inh [8]: 32% | %Inh [9]: 0% | %Inh [10]: 57%

CCNC(=O)/C=C/c1n[nH]c2cc(Sc3ccccc3C(=O)NC)ccc12
%Inh [1]: 26% | %Inh [2]: 20% | %Inh [3]: 8% | %Inh [4]: 34% | %Inh [5]: 0% | %Inh [6]: 33% | %Inh [7]: 9% | %Inh [8]: 0% | %Inh [9]: 0% | %Inh [10]: 0%

COc1cc(Nc2nccc(N3CCC(NS(=O)(=O)c4ccc(NC(C)=O)cc4)CC3)n2)cc(OC)c1OC [GSK1379825]
%Inh [1]: 24% | %Inh [2]: 14% | %Inh [3]: 11% | %Inh [4]: 0% | %Inh [5]: 0% | %Inh [6]: 74% | %Inh [7]: 85% | %Inh [8]: 44% | %Inh [9]: 17% | %Inh [10]: 20%

CC(C)(C)c1ccc(C(=O)Nc2cn3cc(-n4ccnc4)ccc3n2)cc1
%Inh [1]: 2% | %Inh [2]: 9% | %Inh [3]: 0% | %Inh [4]: 5% | %Inh [5]: 26% | %Inh [6]: 21% | %Inh [7]: 55% | %Inh [8]: 65% | %Inh [9]: 14% | %Inh [10]: 11%

CC(C)c1nc(-c2ccc(F)c(NS(=O)(=O)c3c(F)cccc3F)c2)c(-c2ccnc(Nc3ccc(N4CCOCC4)nc3)n2)s1 [GSK1804250]
%Inh [1]: 0% | %Inh [2]: 0% | %Inh [3]: 23% | %Inh [4]: 2% | %Inh [5]: 11% | %Inh [6]: 0% | %Inh [7]: 3% | %Inh [8]: 0% | %Inh [9]: 9% | %Inh [10]: 17%
